The values that follow come from ChEMBL document CHEMBL1961873, “Compounds: GSK PKIS; Assays: Nanosyn kinase panel” (2012).

In assay [1] the target is Mast/stem cell growth factor receptor Kit (Homo sapiens) (UniProt P10721). The settings on record: at 1 µM.
Assay [2] has as its system Mast/stem cell growth factor receptor Kit (Homo sapiens), P10721 [D816V]. The following applies: at 0.1 µM.
For assay [3] the test system is unchanged. The settings on record: at 1 µM.
For assay [4], the system named is Mast/stem cell growth factor receptor Kit (Homo sapiens), P10721 [T670I]. The following applies: at 0.1 µM.
For assay [5] the test system is unchanged. The settings on record: at 1 µM.
The test system of assay [6] is Mast/stem cell growth factor receptor Kit (Homo sapiens), P10721 [V560G]. The following applies: at 0.1 µM.
The test system is the same in assay [7]. The following applies: at 1 µM.
Assay [8] has as its target Tyrosine-protein kinase Lck (Homo sapiens) (UniProt P06239). The settings on record: at 0.1 µM.
For assay [9] the target is unchanged. The following applies: at 1 µM.
For assay [10], the target named is Leukocyte tyrosine kinase receptor (Homo sapiens) (UniProt P29376). The following applies: at 0.1 µM.
For assay [11] the target is unchanged. The settings on record: at 1 µM.
In assay [12] the target is Tyrosine-protein kinase Lyn (Homo sapiens) (UniProt P07948). The settings on record: at 0.1 µM.
Assay [13] has the same target. The settings on record: at 1 µM.
The target is the same in assay [14]. The settings on record: at 0.1 µM. This is another data set of the same source.
Assay [15] has the same target. The following applies: at 1 µM. The source holds these as a separate data set.
Assay [16] deals with T1, Tyrosine-protein kinase Mer (Homo sapiens) (UniProt Q12866).
T1 sequence (whole entry): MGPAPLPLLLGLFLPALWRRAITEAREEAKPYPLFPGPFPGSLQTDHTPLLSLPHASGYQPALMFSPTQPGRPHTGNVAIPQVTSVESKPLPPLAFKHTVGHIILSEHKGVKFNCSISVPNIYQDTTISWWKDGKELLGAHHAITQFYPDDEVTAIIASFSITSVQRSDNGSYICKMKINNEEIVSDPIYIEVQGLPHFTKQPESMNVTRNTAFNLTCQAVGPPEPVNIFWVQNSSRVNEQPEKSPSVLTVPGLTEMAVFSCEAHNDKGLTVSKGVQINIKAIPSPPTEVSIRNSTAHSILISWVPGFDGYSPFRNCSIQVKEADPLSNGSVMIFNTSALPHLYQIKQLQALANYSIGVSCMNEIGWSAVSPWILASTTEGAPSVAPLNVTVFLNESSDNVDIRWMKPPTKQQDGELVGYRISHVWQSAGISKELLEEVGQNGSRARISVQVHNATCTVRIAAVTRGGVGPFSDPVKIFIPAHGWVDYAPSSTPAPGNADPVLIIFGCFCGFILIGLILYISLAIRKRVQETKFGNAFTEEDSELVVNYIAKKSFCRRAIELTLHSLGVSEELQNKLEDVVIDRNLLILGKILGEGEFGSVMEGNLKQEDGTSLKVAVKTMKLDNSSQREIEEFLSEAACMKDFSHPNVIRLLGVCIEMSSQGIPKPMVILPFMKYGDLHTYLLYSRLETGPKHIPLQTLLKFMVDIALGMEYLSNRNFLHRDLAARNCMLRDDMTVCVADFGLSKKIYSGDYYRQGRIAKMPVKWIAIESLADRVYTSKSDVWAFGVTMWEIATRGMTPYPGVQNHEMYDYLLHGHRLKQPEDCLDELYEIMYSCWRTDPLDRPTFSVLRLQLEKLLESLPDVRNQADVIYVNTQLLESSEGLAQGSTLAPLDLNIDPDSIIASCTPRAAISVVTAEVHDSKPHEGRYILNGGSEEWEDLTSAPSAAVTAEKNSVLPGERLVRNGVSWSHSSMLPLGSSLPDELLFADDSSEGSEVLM
The settings on record: at 0.1 µM.

Assay [17] has as its target T1, Tyrosine-protein kinase Mer (Homo sapiens). The following applies: at 1 µM.
Assay [18] deals with Hepatocyte growth factor receptor (Homo sapiens) (UniProt P08581). The settings on record: at 0.1 µM.
Assay [19] shares this target. The following applies: at 1 µM.
Assay [20] addresses T2, Muscle, skeletal receptor tyrosine-protein kinase (Homo sapiens) (UniProt O15146).
T2 sequence (whole entry): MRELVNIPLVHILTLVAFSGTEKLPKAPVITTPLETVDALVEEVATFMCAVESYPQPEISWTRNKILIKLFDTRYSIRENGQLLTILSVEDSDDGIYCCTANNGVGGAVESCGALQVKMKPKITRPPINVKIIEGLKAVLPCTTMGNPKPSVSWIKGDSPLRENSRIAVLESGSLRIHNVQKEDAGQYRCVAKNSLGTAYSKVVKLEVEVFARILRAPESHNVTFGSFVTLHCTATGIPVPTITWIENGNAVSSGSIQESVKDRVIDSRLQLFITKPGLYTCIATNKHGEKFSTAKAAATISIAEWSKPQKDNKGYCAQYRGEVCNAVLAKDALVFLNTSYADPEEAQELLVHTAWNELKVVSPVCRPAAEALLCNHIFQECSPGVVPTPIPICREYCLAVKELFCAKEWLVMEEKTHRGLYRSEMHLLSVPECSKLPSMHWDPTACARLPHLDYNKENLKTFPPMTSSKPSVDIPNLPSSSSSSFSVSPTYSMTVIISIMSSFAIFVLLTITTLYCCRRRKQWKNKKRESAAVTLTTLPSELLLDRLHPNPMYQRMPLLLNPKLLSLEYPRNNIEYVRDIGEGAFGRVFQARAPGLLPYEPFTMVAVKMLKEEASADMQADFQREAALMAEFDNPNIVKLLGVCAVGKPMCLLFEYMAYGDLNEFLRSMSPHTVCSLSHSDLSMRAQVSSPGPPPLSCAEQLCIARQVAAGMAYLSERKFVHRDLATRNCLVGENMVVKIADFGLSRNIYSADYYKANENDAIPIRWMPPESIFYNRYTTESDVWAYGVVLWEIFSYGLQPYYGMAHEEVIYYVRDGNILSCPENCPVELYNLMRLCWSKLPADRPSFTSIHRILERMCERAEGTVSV
The settings on record: at 0.1 µM.

Leukocyte tyrosine kinase receptor (Homo sapiens), sequence (P29376 whole entry): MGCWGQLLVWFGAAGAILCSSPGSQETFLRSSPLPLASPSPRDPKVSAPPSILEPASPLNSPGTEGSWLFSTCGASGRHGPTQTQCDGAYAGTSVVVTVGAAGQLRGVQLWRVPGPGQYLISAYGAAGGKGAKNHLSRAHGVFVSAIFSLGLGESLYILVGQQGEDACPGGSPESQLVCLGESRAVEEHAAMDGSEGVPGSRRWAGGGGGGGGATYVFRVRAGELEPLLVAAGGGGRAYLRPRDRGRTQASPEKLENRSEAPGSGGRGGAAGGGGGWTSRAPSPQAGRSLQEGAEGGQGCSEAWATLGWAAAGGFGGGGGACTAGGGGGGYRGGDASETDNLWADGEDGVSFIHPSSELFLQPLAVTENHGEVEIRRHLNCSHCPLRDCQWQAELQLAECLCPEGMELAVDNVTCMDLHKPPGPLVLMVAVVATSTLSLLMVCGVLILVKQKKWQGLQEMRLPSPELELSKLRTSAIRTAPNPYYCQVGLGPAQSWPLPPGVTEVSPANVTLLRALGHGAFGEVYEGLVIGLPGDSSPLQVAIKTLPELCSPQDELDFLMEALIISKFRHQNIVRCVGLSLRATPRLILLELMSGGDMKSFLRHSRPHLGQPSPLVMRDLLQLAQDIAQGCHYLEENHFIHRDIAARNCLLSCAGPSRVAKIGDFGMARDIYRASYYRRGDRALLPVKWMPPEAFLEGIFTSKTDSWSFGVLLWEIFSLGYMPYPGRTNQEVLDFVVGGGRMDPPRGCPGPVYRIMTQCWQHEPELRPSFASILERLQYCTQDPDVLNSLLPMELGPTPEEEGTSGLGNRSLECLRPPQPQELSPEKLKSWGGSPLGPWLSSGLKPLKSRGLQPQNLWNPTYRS
Mast/stem cell growth factor receptor Kit (Homo sapiens), P10721 [T670I], sequence (P10721 whole entry T670I): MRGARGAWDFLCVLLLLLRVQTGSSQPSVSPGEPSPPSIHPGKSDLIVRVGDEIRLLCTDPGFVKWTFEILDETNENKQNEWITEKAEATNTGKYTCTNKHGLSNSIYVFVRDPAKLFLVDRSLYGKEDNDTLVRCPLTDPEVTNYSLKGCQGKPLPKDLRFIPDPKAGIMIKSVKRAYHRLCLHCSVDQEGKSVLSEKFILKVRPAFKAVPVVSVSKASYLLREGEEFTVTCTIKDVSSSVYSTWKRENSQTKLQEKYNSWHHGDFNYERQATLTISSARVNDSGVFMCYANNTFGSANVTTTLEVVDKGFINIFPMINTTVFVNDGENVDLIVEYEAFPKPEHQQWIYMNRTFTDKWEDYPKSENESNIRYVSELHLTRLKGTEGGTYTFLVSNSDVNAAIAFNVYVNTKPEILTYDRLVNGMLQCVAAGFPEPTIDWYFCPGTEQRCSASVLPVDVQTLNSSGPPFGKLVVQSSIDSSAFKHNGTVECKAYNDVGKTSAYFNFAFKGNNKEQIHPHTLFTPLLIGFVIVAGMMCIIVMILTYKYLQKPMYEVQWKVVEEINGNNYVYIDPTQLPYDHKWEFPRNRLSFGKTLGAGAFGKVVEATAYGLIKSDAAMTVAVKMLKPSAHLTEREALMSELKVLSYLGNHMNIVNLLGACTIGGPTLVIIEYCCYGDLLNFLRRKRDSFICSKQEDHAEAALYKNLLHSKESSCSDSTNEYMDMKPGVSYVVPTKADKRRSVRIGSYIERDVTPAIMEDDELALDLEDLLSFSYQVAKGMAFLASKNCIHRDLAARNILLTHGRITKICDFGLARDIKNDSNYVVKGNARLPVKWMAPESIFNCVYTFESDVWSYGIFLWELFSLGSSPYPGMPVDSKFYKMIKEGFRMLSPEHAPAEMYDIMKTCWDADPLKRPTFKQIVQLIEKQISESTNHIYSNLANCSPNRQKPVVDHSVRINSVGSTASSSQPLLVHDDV
Hepatocyte growth factor receptor (Homo sapiens), sequence (P08581 whole entry): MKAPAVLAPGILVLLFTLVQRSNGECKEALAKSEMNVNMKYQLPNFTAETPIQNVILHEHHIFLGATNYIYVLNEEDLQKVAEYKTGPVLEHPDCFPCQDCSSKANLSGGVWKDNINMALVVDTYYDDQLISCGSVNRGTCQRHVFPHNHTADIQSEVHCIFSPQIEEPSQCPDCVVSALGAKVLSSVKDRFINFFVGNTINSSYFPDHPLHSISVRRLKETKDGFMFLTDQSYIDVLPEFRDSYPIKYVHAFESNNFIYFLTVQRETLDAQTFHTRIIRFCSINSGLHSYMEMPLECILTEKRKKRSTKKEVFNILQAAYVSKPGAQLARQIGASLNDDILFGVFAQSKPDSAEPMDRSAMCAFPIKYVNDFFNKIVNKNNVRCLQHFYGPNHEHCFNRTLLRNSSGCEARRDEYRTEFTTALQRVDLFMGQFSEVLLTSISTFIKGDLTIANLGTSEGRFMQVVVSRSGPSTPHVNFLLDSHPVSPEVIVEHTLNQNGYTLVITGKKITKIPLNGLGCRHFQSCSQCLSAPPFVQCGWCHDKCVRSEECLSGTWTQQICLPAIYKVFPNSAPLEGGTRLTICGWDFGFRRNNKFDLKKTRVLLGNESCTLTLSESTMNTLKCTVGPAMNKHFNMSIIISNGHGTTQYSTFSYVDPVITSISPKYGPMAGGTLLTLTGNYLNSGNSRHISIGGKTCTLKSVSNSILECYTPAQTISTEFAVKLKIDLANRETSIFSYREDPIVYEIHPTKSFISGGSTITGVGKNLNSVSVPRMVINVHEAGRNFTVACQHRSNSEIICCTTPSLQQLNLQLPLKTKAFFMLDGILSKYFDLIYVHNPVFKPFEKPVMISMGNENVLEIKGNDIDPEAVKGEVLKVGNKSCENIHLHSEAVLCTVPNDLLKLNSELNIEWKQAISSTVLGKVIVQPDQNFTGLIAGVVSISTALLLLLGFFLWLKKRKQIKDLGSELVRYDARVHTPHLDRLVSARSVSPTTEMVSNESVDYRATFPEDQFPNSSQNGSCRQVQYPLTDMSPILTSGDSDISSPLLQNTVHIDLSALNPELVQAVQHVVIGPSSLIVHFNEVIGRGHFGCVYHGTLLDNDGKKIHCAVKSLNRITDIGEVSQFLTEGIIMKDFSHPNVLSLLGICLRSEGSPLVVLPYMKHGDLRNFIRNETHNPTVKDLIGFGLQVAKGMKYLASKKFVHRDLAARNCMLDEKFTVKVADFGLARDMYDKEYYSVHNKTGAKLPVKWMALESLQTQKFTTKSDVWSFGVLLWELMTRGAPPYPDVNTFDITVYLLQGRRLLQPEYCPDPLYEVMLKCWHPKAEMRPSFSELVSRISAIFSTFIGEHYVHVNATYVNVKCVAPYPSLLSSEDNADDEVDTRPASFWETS
Mast/stem cell growth factor receptor Kit (Homo sapiens), sequence (P10721 whole entry): as the sequence (P10721 whole entry T670I) above, with I670T counted along it
Mast/stem cell growth factor receptor Kit (Homo sapiens), P10721 [D816V], sequence (P10721 whole entry D816V): as the sequence (P10721 whole entry T670I) above, with I670T, D816V counted along it
Tyrosine-protein kinase Lyn (Homo sapiens), sequence (P07948 2-512 limits assumed): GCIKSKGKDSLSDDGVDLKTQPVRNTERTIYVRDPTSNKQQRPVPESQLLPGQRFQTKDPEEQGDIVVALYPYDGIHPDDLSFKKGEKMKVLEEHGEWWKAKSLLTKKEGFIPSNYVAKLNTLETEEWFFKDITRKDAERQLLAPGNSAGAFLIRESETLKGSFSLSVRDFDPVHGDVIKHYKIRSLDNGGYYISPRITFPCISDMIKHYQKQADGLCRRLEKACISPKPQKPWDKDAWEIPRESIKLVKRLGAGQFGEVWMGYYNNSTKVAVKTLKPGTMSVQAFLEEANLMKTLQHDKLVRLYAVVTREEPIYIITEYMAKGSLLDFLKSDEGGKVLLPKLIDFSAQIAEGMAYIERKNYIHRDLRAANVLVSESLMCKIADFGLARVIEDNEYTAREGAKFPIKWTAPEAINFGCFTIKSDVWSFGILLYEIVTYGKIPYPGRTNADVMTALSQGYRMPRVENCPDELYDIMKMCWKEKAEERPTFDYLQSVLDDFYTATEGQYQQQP
Mast/stem cell growth factor receptor Kit (Homo sapiens), P10721 [V560G], sequence (P10721 whole entry V560G): as the sequence (P10721 whole entry T670I) above, with V560G, I670T counted along it
Tyrosine-protein kinase Lck (Homo sapiens), sequence (P06239 2-509 limits assumed): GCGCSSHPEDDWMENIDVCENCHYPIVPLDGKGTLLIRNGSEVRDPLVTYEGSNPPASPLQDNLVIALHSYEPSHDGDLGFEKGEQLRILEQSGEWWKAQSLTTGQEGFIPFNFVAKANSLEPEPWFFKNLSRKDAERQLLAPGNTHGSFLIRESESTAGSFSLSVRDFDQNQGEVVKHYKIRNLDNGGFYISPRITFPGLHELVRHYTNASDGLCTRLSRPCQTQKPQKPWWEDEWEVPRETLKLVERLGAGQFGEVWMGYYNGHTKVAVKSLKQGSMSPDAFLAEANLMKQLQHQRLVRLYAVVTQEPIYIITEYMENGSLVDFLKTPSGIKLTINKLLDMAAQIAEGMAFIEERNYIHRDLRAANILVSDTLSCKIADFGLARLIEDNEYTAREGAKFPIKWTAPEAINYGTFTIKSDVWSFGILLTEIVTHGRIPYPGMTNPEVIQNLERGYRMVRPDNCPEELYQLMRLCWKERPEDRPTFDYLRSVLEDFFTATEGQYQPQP

The inhibition is the change of the read-out against control, counted positive when it falls. Turning to `Fc1ccc(-c2ncn(C3CCNCC3)c2-c2ccnc(Oc3ccc(Oc4ccccc4)cc3)n2)cc1`, the inhibition is 6.51% in assay [1]; 2.38% in assay [2]; 2.59% in assay [3]; 1.59% in assay [4]; 1.82% in assay [5]; -2.65% in assay [6]. In addition, the inhibition is -3.42% in [7]; 4.01% in assay [8]; 4.76% in assay [9]; 3.78% in assay [10]; 4.33% in assay [11]; 3.46% in assay [12]. The inhibition in assay [13] turned out to be 5.25%; in [14], 1.56%; in assay [15], 2.92%; in [16], 1.43%; in assay [17] it was 10.6%; in assay [18] it was 9.38%. Besides, the inhibition in [19] was 0.02%; in assay [20], 2.43%.
As for `CCS(=O)(=O)c1ccc(OC)c(Nc2ncc(-c3ccccc3Cl)o2)c1`, the inhibition in [1] came out at 85.2%; in [2], 0.9%; in assay [3], 0.58%; in assay [4] it was 0.14%; in assay [5], 24.3%; in assay [6], 3.4%. Besides, the inhibition came out at 8.88% in [7]; 4.24% in assay [8]; 10.2% in assay [9]; 1.67% in assay [10]; 0.98% in assay [11]; 3.85% in assay [12]. Moreover, the inhibition was 18.6% in assay [13]; 3.61% in assay [14]; 14.8% in assay [15]; -0.83% in assay [16]; 9.17% in assay [17]; 0.15% in assay [18]. Further, the values for the inhibition in assay [19] and in assay [20] were 3.68% and 4.75%, respectively.
As for `Cc1nnc(-c2ccc(C)c(-c3ccc(C(=O)NCc4ccc(Cl)cc4)cc3)c2)o1`, the inhibition in [1] was 3.81%; in [2], 4.88%; in assay [3] it was 1.51%; in assay [4], 2.49%; in [5], 7.38%; in assay [6] it was -1.65%. Further, the inhibition is -1.05% in [7]; -2.94% in assay [8]; -1.25% in assay [9]; 1.83% in assay [10]; 4.02% in assay [11]; 3.85% in assay [12]. The inhibition is 8.64% in [13]; 2.14% in assay [14]; 4.87% in assay [15]; 2.04% in [16]; 1.93% in assay [17]; 4.09% in [18]. The inhibition was determined as 6.08% in [19] and 2.38% in assay [20].
In the case of `NC(=O)Cc1ccccc1Oc1nccc(-c2c(-c3ccc(F)cc3)ncn2C2CCNCC2)n1`, the inhibition in assay [1] is 0.35%; in [2], 0.95%; in assay [3], -1.59%; in [4] it was -0.35%; in assay [5] it was -1.27%; in assay [6], 0.54%. Moreover, the inhibition was -3.43% in assay [7]; 1.45% in [8]; 1.06% in assay [9]; 3.35% in assay [10]; 2.41% in [11]; 2.61% in [12]. Further, the inhibition in assay [13] came out at 3.78%; in assay [14] it was 1.91%; in [15] it was 1.88%; in assay [16], 0.54%; in [17], 3.34%; in [18], 2.67%. Moreover, the results for the inhibition in assay [19] and in [20] were 3.24% and 2.87%, respectively.
In the case of `COc1ccc(C2=C(N3CCc4ccccc43)C(=O)NC2=O)cc1`, the inhibition amounted to 15.1% in assay [1]; 3.56% in assay [2]; 3.25% in [3]; 6.38% in assay [4]; 5.55% in [5]; 3.19% in assay [6]. Moreover, the inhibition in assay [7] was found to be 4.55%; in assay [8], 4.42%; in assay [9] it was 4.16%; in assay [10] it was 5.23%; in assay [11], 5.38%; in assay [12], 6.92%. The inhibition in assay [13] amounted to 6.95%; in [14], 5.2%; in [15], 5.98%; in assay [16], 1.96%; in assay [17], 1.78%; in assay [18], 6.5%. Moreover, the inhibition was determined as 7.87% in assay [19] and 2.97% in assay [20].
In the case of `COc1cc(Nc2ncc3c(C)nc(-c4cccc(Oc5ccccc5)c4)n3n2)cc(OC)c1OC`, the inhibition in assay [1] is 18.8%; in [2], 2.25%; in assay [3], 0.81%; in [4], 0.81%; in assay [5] it was -0.67%; in assay [6], -2.03%. The inhibition in assay [7] came out at 1.13%; in [8], 1.24%; in assay [9] it was 5.01%; in [10] it was 3.21%; in assay [11], 3.54%; in [12] it was 3.39%. The inhibition in [13] turned out to be 4.7%; in [14], 1.89%; in assay [15] it was 3.75%; in assay [16] it was 1.36%; in [17], 1.57%; in [18] it was 1.11%. Moreover, the inhibition was -0.18% in assay [19] and 1.49% in assay [20].
